Measured values taken from PubChem BioAssay (NCATS).
Inconclusive results are not listed. Activity calls are given as the source filed them. Unless noted, calls follow the shape of the dose curve; as a rule, active = well fitted curve in the direction sought with a large enough effect; inconclusive = small, poorly fitted or top-dose-only effect, or another doubt; inactive = no such curve, though single readings can be large; an effect the other way counts as inactive or inconclusive.

Tests used:
[1] = AP1 Signaling Pathway (AID 357; active = well fitted curve in either direction with a large enough effect, not every such curve was filed as active;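 also: ME-180 reporter cells stimulated with EGF at its EC50 level; % is scaled to controls: 0 for no effect and ±100 for the full control effect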); details: ME-180 (cervical carcinoma) AP-1-bla reporter, EGF-induced, beta-lactamase ratio, 5 h; at 17.2 µM (top of the series) unless noted
Method in brief: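 First, ME-180 AP-1-bla cells were cultured overnight at 37 °C in low-serum Opti-MEM. Next, titrated compounds with EC50 EGF were incubated 5 hours. Finally, CCF4 was added for 2.5 hours and the 460/530 nm ratio recorded.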

[2] = NFAT Signaling Pathway (AID 444; active = well fitted curve in either direction with a large enough effect, not every such curve was filed as active;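 also: carbachol stimulus at about its EC50 of 1 µM final; % is scaled to controls: 0 for no effect and ±100 for the full control effect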); details: Jurkat NFAT-bla M1, carbachol, beta-lactamase ratio, 5 h; at 17.2 µM (top of the series) unless noted
Method in brief: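 Jurkat cells with NFAT-driven β-lactamase reporter and co-expressed M1 receptor, stimulated with carbachol (final 1 uM, ~EC50), compound titration, 5 h at 37 °C. CCF4 loaded 1 h at RT; 460/530 nm ratio gave %activity and AC50.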

[3] = Stat Signaling Pathway (AID 446; active = well fitted curve in either direction with a large enough effect, not every such curve was filed as active;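 also: ME-180 cervical cancer cells given 40 pM IL-6 alongside compound; SIE-controlled beta-lactamase reporter measured as 460/530 nm FRET emission ratio; % is scaled to controls: 0 for no effect and ±100 for the full control effect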)
Method in brief: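 Emission at 460 and 530 nm (excitation 405 nm) reports SIE-controlled beta-lactamase in ME-180 cells. Cells received compound with 40 pM IL-6 for 5 hrs at 37 C; data scaled between 300 pM IL-6 and 125 nM JAK-inhibitor controls.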

[4] = target: Glucocorticoid receptor (Homo sapiens) (UniProt P04150); experiment: GR-GFP Redistribution (AID 450;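 active = compounds whose dose series gives a full or clear partial fitted curve of increased nuclear translocation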; also: potency is read from the fitted curve at half-maximal effect); details: U2OS GR-GFP nuclear translocation, laser cytometry, 2 h
Sequence of Glucocorticoid receptor (Homo sapiens) (P04150 whole entry, looked up): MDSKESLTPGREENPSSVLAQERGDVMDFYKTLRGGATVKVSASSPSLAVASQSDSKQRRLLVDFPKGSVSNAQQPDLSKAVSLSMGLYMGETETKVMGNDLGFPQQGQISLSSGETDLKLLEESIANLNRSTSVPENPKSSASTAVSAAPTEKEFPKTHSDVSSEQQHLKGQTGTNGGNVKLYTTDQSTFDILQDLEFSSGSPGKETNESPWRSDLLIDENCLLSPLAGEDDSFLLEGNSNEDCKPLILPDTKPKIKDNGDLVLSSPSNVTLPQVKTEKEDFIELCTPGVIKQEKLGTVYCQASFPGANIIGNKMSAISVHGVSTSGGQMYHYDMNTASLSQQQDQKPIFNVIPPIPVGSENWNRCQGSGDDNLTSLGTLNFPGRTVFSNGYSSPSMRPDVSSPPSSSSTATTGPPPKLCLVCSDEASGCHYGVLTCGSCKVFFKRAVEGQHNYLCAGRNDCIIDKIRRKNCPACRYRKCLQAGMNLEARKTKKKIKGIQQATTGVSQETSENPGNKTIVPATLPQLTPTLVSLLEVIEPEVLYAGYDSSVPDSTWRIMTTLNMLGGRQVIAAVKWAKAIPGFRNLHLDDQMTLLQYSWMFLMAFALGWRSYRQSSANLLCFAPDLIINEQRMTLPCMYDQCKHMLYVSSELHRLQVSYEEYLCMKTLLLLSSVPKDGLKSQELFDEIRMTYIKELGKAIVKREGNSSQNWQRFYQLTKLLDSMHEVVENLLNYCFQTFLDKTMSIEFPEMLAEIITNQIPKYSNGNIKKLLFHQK

[5] = target: Mitogen-activated protein kinase 10 (Mus musculus) (UniProt Q61831); experiment: JNK3 AlphaScreen Assay (AID 530; active = well fitted curve in either direction with a large enough effect, not every such curve was filed as active;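 also: kinase came from lysate of stimulated human HepG2 cells; signal reports phosphorylation of biotinylated GST-cJun 1-79 at Ser73 with 10 µM ATP; % is scaled to controls: 0 for no effect and ±100 for the full control effect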)
Method in brief: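 HepG2 lysate (IL-1b/TNFa pre-activated) + biotin-GST-cJun 1-79 + anti-pSer73 cJun; cpd titration, 15 min RT; ATP 10 uM start; Tris pH 7.6, MgCl2, DTT, vanadate; beads in EDTA buffer; AlphaScreen.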

[6] = target: 3',5'-cyclic-AMP phosphodiesterase 4B (Homo sapiens) (UniProt Q07343); experiment: qHTS Assay for Inhibitors of PDE-IV (AID 607; active = well fitted activation curve with a large enough effect in the main read-out, with a control signal flat, not every such curve was filed as active; also: % of control where 0% means no effect)
Sequence of 3',5'-cyclic-AMP phosphodiesterase 4B (Homo sapiens) (Q07343 whole entry, looked up): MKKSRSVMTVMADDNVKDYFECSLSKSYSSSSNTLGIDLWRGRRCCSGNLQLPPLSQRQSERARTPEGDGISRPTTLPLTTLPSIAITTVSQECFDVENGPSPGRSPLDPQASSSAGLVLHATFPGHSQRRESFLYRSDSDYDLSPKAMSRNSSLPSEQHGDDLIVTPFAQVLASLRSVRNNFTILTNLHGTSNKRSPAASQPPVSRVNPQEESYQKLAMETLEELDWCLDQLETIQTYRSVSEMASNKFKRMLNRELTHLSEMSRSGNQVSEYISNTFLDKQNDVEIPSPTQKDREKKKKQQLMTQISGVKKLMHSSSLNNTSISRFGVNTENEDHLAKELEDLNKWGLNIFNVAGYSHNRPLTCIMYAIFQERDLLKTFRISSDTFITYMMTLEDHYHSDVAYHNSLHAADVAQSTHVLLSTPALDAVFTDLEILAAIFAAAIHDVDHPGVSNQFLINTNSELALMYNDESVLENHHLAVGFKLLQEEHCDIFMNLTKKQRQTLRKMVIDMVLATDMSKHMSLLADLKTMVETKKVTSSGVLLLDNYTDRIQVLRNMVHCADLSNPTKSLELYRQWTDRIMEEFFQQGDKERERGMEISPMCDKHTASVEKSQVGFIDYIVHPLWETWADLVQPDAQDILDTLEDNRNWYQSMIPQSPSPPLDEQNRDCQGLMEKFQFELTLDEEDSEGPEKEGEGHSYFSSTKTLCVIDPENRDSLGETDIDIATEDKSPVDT
Method in brief: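 The readout is membrane depolarisation from a cAMP-sensing CNG channel, detected with a potential dye at ex 535/em 590. Cells were HEK293-derived (endogenous PDE-IV) at 1000 cells/well, titrated up to 22.9 uM final.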

[7] = target: Cytochrome P450 3A4 (Homo sapiens) (UniProt P08684); experiment: qHTS Assay for Activators of Cytochrome P450 3A4 (AID 885); also: nearly all actives have a fitted effect of over 65% in size
Sequence of Cytochrome P450 3A4 (Homo sapiens) (P08684 whole entry, looked up): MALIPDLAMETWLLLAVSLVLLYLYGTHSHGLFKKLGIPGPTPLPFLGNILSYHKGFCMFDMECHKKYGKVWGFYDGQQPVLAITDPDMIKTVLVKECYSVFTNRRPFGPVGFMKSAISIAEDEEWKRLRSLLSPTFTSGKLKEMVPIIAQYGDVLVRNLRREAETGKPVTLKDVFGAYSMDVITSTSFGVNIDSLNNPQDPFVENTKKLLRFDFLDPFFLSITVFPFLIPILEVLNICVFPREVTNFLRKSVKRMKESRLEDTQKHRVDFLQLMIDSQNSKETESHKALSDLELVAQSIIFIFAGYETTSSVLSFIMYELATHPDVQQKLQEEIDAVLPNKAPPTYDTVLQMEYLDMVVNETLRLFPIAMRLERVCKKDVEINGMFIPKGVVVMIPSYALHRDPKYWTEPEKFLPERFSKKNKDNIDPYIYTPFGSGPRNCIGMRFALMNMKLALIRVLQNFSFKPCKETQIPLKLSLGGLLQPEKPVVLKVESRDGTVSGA
Method in brief: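 Activators are scored by enhanced luminescence from CYP3A4 conversion of luciferin-PPXE (25uM, equal to KM) to luciferin, after 60 min at RT with an NADPH-regenerating system.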

[8] = target: ATP-dependent 6-phosphofructokinase (Trypanosoma brucei brucei) (UniProt O15648); experiment: qHTS Assay to Find Inhibitors of T. brucei phosphofructokinase: hit validation (AID 492961); also: % is scaled to controls: 0 for no effect and ±100 for the full control effect
Sequence of ATP-dependent 6-phosphofructokinase (Trypanosoma brucei brucei) (O15648 whole entry, looked up): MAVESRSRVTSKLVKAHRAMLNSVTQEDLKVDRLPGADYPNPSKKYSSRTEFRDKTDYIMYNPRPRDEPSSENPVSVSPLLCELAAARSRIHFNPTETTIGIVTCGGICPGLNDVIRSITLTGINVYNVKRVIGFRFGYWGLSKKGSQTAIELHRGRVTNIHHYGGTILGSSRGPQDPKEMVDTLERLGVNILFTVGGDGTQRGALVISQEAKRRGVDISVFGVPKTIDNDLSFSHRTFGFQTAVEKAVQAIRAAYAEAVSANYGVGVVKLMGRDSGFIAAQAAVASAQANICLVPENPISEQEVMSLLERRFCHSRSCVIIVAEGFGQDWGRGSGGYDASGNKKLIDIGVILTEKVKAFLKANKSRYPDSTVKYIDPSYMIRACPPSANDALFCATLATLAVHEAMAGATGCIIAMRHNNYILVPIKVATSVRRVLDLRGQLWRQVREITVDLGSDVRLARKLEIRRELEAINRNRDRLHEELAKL
Method in brief: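 Luminescence from ADP-Glo reports ADP generated as T. brucei PFK (1.25 nM) phosphorylates 0.5 mM fructose-6-phosphate using 0.1 mM ATP. Reactions ran 45 min at room temperature, pH 8.0.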

[9] = target: Ubiquitin carboxyl-terminal hydrolase 1 (Homo sapiens) (UniProt O94782); experiment: Inhibitors of USP1/UAF1: Pilot qHTS (AID 504865);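 also: rhodamine fluorescence freed from ubiquitin-rhodamine substrate followed over time; top concentration of the series differs between compounds; % is scaled to controls: 0 for no effect and ±100 for the full control effect; nearly all actives have a fitted effect of over 35% in size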
Sequence of Ubiquitin carboxyl-terminal hydrolase 1 (Homo sapiens) (O94782 whole entry, looked up): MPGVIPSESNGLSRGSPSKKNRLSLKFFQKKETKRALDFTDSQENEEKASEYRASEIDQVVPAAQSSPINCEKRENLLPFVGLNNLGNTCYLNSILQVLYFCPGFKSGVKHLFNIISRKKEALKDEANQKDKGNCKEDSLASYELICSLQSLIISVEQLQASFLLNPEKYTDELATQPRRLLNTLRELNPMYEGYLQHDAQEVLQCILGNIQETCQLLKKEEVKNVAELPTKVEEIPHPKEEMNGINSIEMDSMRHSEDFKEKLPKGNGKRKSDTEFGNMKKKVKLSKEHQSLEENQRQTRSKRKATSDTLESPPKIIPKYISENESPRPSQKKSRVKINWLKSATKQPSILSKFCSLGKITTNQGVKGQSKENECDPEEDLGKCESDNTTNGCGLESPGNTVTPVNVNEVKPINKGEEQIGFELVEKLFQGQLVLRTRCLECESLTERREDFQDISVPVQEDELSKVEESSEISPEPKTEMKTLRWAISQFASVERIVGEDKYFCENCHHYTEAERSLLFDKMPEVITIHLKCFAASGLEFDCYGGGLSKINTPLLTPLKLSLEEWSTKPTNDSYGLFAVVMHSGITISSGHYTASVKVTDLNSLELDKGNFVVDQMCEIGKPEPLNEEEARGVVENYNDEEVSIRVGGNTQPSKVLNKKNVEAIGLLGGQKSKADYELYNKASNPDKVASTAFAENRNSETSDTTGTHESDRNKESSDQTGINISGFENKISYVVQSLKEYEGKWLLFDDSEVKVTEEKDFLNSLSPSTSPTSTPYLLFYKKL
Method in brief: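 USP1/UAF1 complex at 1 nM preincubated 15 min at room temperature with compound, then Ub-Rho substrate added at 150 nM final. Fluorescence (480/540 nm) read kinetically in 50 mM HEPES pH 7.8, 0.5 mM EDTA, 1 mM TCEP, 0.1 mg/ml BSA, 0.01% Tween-20.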

[10] = target: Luciferin 4-monooxygenase (Photinus pyralis) (UniProt P08659); experiment: Biochemical firefly luciferase enzyme assay for NPC (AID 624030);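 also: purified P. pyralis luciferase at 10 nM with luciferin and ATP substrate; 0% = DMSO and -100% = full luciferase inhibition by PTC124 control; nearly all actives have a fitted effect of over 70% in size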
Sequence of Luciferin 4-monooxygenase (Photinus pyralis) (P08659 whole entry, looked up): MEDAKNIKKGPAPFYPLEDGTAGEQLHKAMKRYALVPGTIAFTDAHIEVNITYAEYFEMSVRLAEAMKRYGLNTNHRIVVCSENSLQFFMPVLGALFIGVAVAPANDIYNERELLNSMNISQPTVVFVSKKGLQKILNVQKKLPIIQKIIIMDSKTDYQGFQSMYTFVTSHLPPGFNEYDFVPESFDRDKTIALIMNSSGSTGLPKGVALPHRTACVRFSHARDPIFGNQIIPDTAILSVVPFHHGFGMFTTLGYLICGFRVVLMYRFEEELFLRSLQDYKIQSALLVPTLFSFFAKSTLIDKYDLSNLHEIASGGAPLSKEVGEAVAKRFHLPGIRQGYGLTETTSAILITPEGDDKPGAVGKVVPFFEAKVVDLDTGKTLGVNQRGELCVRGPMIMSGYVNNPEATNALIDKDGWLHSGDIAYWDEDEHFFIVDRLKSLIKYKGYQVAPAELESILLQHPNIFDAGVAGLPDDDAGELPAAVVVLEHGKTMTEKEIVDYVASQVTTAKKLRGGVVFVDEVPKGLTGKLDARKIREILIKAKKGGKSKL
Method in brief: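 Purified P. pyralis luciferase at 10 nM in 50 mM Tris Acetate (final), luminescence read within 5 minutes of enzyme addition to compounds. Activity normalised to PTC124 versus DMSO; concentration-response curves classed by r2, magnitude and activity.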

[11] = S16 Schwann cell viability assay (CellTiter-Glo assay) (AID 624031);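 also: native untransfected S16 rat Schwann cells; cellular ATP luminescence as a viability measure; plate controls were DMSO-treated cells for no effect and cell-free wells for full effect; nearly all actives have a fitted effect of over 70% in size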
Method in brief: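 Following overnight culture in 10% FBS DMEM, parental S16 rat Schwann cells are dosed for 24 h at 37 °C. Viability is read as CellTiter-Glo luminescence and expressed as % activity relative to DMSO (0%) and no-cell wells.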

[12] = S16 Schwann cell PMP22 intronic element firefly luciferase assay (AID 624032);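 also: plate controls were DMSO for no effect and PTC124 positive control mean for full effect; nearly all actives have a fitted effect of over 30% in size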
Method in brief: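 Rat S16 Schwann cells stably carrying firefly luciferase driven by a PMP22 intronic element, in 10% FBS, treated 24 h at 37 C. ONE-Glo luminescence normalized to PTC124 control and DMSO (0%); curves classed by r2, magnitude and activity.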

[13] = S16 Schwann cell PMP22 intronic element beta-lactamase assay (AID 624044; calls by dose curve;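 also: 0% = DMSO and -100% = potassium clavulanate positive control; nearly all actives have a fitted effect of over 15% in size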); details: S16 rat Schwann cells, PMP22 element beta-lactamase FRET, 24 h; ratio activity, negative = inhibition: at 38.3 µM (top of the series)
Method in brief: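 Beta-lactamase reporter under a PMP22 intronic regulatory element in stable S16 rat Schwann cells; 24 h compound exposure. 460 nm blue signal normalized between DMSO (0%) and potassium clavulanate, with 535 nm FRET tracking viability; curves classed by r2 and response.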

[14] = qHTS profiling for inhibitors of Plasmodium falciparum proliferation (AID 504749);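 also: 0% = DMSO vehicle and full inhibition = artemisinin control; nearly all actives have a fitted effect of over 60% in size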; details: P. falciparum in erythrocytes, SYBR Green DNA, 72 h, at 12.8 µM (top of the series)
Method in brief: (§1)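 SYBR Green fluorescence (ex 485 nm, em 535 nm) reports parasite DNA after 72 h compound exposure of infected red cells at 0.3% parasitemia, 2.5% hematocrit; signal normalized to 0.29 uM artemisinin and vehicle wells.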

[15] = system: 3D7; experiment: as above; details: P. falciparum in erythrocytes, SYBR Green DNA, 72 h; series mostly up to 28.7 µM
Method in brief: as §1

[16] = system: AA1029; experiment: as above; details: P. falciparum in erythrocytes, SYBR Green DNA, 72 h; series mostly up to 28.7 µM
Method in brief: as §1

[17] = system: AS120; experiment: as above; details: P. falciparum in erythrocytes, SYBR Green DNA, 72 h; series mostly up to 28.7 µM
Method in brief: as §1

[18] = system: ATS189; experiment: as above; details: P. falciparum in erythrocytes, SYBR Green DNA, 72 h; series mostly up to 28.7 µM
Method in brief: as §1

[19] = system: ATS95; experiment: as above; details: P. falciparum in erythrocytes, SYBR Green DNA, 72 h; series mostly up to 28.7 µM
Method in brief: as §1

[20] = system: C2A; experiment: as above; details: P. falciparum in erythrocytes, SYBR Green DNA, 72 h; series mostly up to 28.7 µM
Method in brief: as §1

[21] = system: CP185; experiment: as above; details: P. falciparum in erythrocytes, SYBR Green DNA, 72 h; series mostly up to 28.7 µM
Method in brief: as §1

[22] = system: CP191; experiment: as above; details: P. falciparum in erythrocytes, SYBR Green DNA, 72 h; series mostly up to 28.7 µM
Method in brief: as §1

[23] = system: CP192; experiment: as above; details: P. falciparum in erythrocytes, SYBR Green DNA, 72 h; series mostly up to 28.7 µM
Method in brief: as §1

[24] = system: CP194; experiment: as above; details: P. falciparum in erythrocytes, SYBR Green DNA, 72 h; series mostly up to 28.7 µM
Method in brief: as §1

[25] = system: CP201; experiment: as above; details: P. falciparum in erythrocytes, SYBR Green DNA, 72 h; series mostly up to 28.7 µM
Method in brief: as §1

[26] = system: CP203; experiment: as above; details: P. falciparum in erythrocytes, SYBR Green DNA, 72 h; series mostly up to 28.7 µM
Method in brief: as §1

[27] = system: CP211; experiment: as above; details: P. falciparum in erythrocytes, SYBR Green DNA, 72 h; series mostly up to 28.7 µM
Method in brief: as §1

[28] = system: CP215; experiment: as above; details: P. falciparum in erythrocytes, SYBR Green DNA, 72 h; series mostly up to 28.7 µM
Method in brief: as §1

[29] = system: CP217; experiment: as above; details: P. falciparum in erythrocytes, SYBR Green DNA, 72 h; series mostly up to 28.7 µM
Method in brief: as §1

[30] = system: CP237; experiment: as above; details: P. falciparum in erythrocytes, SYBR Green DNA, 72 h; series mostly up to 28.7 µM
Method in brief: as §1

[31] = system: CP238; experiment: as above; details: P. falciparum in erythrocytes, SYBR Green DNA, 72 h; series mostly up to 28.7 µM
Method in brief: as §1

[32] = system: CP247; experiment: as above; details: P. falciparum in erythrocytes, SYBR Green DNA, 72 h; series mostly up to 28.7 µM
Method in brief: as §1

[33] = system: CP250; experiment: as above; details: P. falciparum in erythrocytes, SYBR Green DNA, 72 h; series mostly up to 28.7 µM
Method in brief: as §1

[34] = system: CP252; experiment: as above; details: P. falciparum in erythrocytes, SYBR Green DNA, 72 h; series mostly up to 28.7 µM
Method in brief: as §1

CCOC(=O)c1cncn1[C@@H](C)c1ccccc1
inactive: activity change, negative = inhibition [1] 9.06% | activity change, negative = inhibition [2] -21.8% | outcome [3] | Potency [4] > 20.6 µM | outcome [5] | outcome [6] | Potency [7] | outcome [8] | Potency [9] | Potency [10] | Potency [11] | Potency [12] | Potency [13] | activity, negative = inhibition ([14]; parasite line A) -15.7% | activity, negative = inhibition ([14]; parasite line B) -15.4% | Potency [15] | Potency [16] | Potency [17] | Potency [18] | Potency [19] | Potency [20] | Potency [21] | Potency [22] | Potency [23] | Potency [24] | Potency [25] | Potency [26] | Potency [27] | Potency [28] | Potency [29] | Potency [30] | Potency [31] | Potency [32] | Potency [33] | Potency [34]
